The campaign covered roughly 360,000 compounds. About 3,700 (1%) were called active. No stated cut-off is given here; in the data, active means activation above about 30%; inactive means the rest. The full list was thinned out, with actives kept by preference.
These molecules were tested against D(1A) dopamine receptor (Homo sapiens) (UniProt P21728) (assay: Allosteric Agonists of the Human D1 Dopamine Receptor: qHTS). Conditions: HEK293 T-REx D1 cells, calcium flux, agonist mode; at 2 µM; active compounds read high.
Sequence of D(1A) dopamine receptor (Homo sapiens) (P21728 whole entry, looked up): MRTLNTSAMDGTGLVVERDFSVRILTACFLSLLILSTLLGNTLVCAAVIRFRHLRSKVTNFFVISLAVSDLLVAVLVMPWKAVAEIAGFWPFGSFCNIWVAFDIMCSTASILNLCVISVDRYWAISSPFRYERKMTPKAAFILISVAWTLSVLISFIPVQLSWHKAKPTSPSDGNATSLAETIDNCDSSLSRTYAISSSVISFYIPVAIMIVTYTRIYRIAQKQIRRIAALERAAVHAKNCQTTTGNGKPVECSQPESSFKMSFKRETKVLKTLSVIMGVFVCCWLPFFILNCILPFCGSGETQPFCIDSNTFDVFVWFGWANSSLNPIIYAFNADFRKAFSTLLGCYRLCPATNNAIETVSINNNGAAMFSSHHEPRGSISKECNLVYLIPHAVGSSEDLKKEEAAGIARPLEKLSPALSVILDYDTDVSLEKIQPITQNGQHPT
Summary of the method: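 Agonism was scored from calcium flux recorded over 180 s (1 read/s) after pintool compound addition, following a 10-cycle baseline. Cells were inducible force-coupled HEK293 TREx D1, plated overnight at 30 C and loaded with no-wash calcium dye.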
Further: 0% is about no effect.

Row | Compound | activation
1 | COc1ccc(-c2nc3sc(CCNC(=O)C(C)(C)C)c(C)n3n2)cc1 | 3.98% (inactive)
2 | Cc1cccc(N2CCN(C(=O)CCSCc3ccccc3F)CC2)c1C | 1.3% (inactive)
3 | Cc1ccc(OC(=O)CSc2nnc(-c3cccs3)o2)cc1 | 1.31% (inactive)
4 | Cc1ccc(CNC(=O)CCNS(=O)(=O)c2ccc3c(c2)oc(=O)n3C)cc1 | 1.82% (inactive)
5 | O=C(NCc1ccccc1)C(=O)NCC(c1ccco1)S(=O)(=O)c1ccc(Cl)cc1 (configuration not stated) | 0.796% (inactive)
6 | Cc1oc(-c2ccccc2F)nc1CN1CCC(C(=O)NCCc2ccc(Cl)cc2)CC1 | 34.8% (active)
7 | COc1cccc(Cn2c(SCc3ccc(C(=O)N4CCCCC4)cc3)nc3ccncc32)c1 | -0.712% (inactive)
8 | COc1cc(C(=O)NCC(c2ccc(Cl)cc2)N2CCOCC2)cc(OC)c1OC (configuration not stated) | -0.448% (inactive)
9 | COc1ccc(-c2nc3ccccc3s2)cc1NC(=O)COc1ccccc1C | -0.142% (inactive)
10 | O=C(NCCc1ccccc1)c1ccc2c(c1)N(Cc1ccccc1)C(=O)c1ccccc1S2(=O)=O | 5.9% (inactive)
11 | Cc1ccc2[nH]c3c(c2c1)CN(C(=O)CN1CCN(c2ccccc2)CC1)CC3 | 0.149% (inactive)
12 | CSCCC(NC(=O)COc1ccccc1)C(=O)OCCOc1ccc(Br)cc1 (configuration not stated) | 30.8% (active)
13 | O=C1/C(=C/c2coc3ccc(O)cc3c2=O)SC(=S)N1c1ccccc1 | 5.55% (inactive)
14 | Cc1cc(C)c(S(=O)(=O)N2CCC(C(=O)OCc3c(C)noc3C)CC2)c(C)c1 | 45.3% (active)
15 | Cc1oc(C)c2c(=O)cc(-c3ccc4c(c3)OCO4)cc(OC(=O)c3ccc(Cl)cc3)c12 | 5.82% (inactive)
16 | COc1ccc(CCNC(=O)CCCn2c(=O)c3ccccc3n(Cc3ccc(C)cc3)c2=O)cc1OC | -2.01% (inactive)
17 | COc1cccc(C(=O)c2sc3nc(-c4ccccc4)cc(C(F)(F)F)c3c2N)c1 | 171% (active)
18 | O=C(NCc1nnc(C(=O)Nc2ccc(C(F)(F)F)cc2Cl)o1)c1ccccc1 | -0.686% (inactive)
19 | Cc1c(Cl)cccc1NC(=O)C(=O)NCCc1csc2nc(-c3ccccc3F)nn12 | 8.86% (inactive)

Row | Compound | activation
20 | Cc1ccc(Cl)cc1NC(=O)CSc1nc2ccccc2nc1Cc1ccccc1 | 3.58% (inactive)
21 | COc1ccc(C(=O)CSc2c(C(C)C)cnc3c2c(=O)n(C)c(=O)n3C)cc1 | 2.45% (inactive)
22 | c1ccc(C2CNCc3c2ccc2ccccc32)cc1 (configuration not stated) | 45.9% (active)
23 | Cc1ccc(C(=O)N2c3ncnn3C3(CCCCC3)[C@@H]3CCCC[C@@H]32)cc1 | -0.224% (inactive)
24 | CN(C)CCCn1c(-c2ccc(Cl)cc2)csc1=Nc1ccccc1 | 39% (active)
25 | COc1ccc(NC(=O)CCN2CCN(CCO)CC2)cc1 | 1.35% (inactive)
26 | Cc1cc(C)c(NC(=O)CSc2nc3nccnc3c(=O)n2CCc2c[nH]c3ccccc23)c(C)c1 | 2.34% (inactive)
27 | O=C(Cn1c(COc2ccccc2)nc2ccccc21)Nc1cc(Cl)c(Cl)cc1Cl | -0.172% (inactive)
28 | CCN(CC)c1ccc(NC(=O)CN2C(=O)c3cccnc3Oc3ccc(Cl)cc32)c(C)c1 | 1.12% (inactive)
29 | Cc1ccc2nc(COc3cccc(NC(=O)c4ccccc4Cl)c3)cc(=O)n2c1 | 0.0743% (inactive)
30 | CCCC12CN3CC(C)(CN(C1)C3c1ccccc1Cl)C2=O (configuration not stated) | -0.996% (inactive)
31 | CCOc1cccc(C(=O)Nc2nnc(S(=O)(=O)N(C)c3ccc(C)cc3)s2)c1 | -0.514% (inactive)
32 | Cc1noc2ncnc(NCc3ccccc3Cl)c12 | 21.4% (inactive)
33 | COc1ccc(C(=O)N2CCC(C(=O)Nc3ccc(C)cc3)CC2)cc1 | 1.17% (inactive)
34 | CCC(=O)c1ccc(OCC(=O)N(CC)CC2COc3ccccc3O2)cc1 (configuration not stated) | 3.24% (inactive)
35 | O=C(c1ccc(F)cc1)n1c(=S)nc2ccccn21 | 2.37% (inactive)
36 | CCC1CCCCN1S(=O)(=O)c1ccc(NC(=O)c2cc(=O)c3ccccc3o2)cc1 (configuration not stated) | 0.0446% (inactive)
37 | Cc1c(Cl)cccc1-c1ccc(CNCCCSc2nnnn2C)o1 | 68.7% (active)
38 | COc1ccc(CNc2nc(-c3ccc(Cl)cc3)cc(C(F)(F)F)n2)cc1 | 41.5% (active)

Row | Compound | activation
39 | COc1ccc(OC)c(-c2nc(C(N)=O)c3c(n2)n(-c2ccc4c(c2)OCO4)c(=O)n3C)c1 | -1.26% (inactive)
40 | COc1ccc(-c2c(C)nn3c(N4CCC(C(=O)NCCC(C)C)CC4)cc(C)nc23)cc1OC | 1.66% (inactive)
41 | CC/C(=N\NC(=S)NC(C)C)c1ccc(OC(F)F)cc1 | 0.526% (inactive)
42 | COCCCNCCOCCOc1ccc(Cl)cc1Br | 13.2% (inactive)
43 | Cc1ccc2[nH]c(=O)c(-c3nc4c(C)cccn4c3NCc3ccco3)cc2c1 | 1.97% (inactive)
44 | CC(=O)n1c(C=Nc2ccccc2)c(O)c2ccccc21 | 52.3% (active)
45 | CCCCC(=O)OC1=CN(Cc2ccccc2)S(=O)(=O)c2ccccc21 | 43.4% (active)
46 | Cc1ccc2nc(N3CCN(c4cccc(Cl)c4)CC3)c3nnnn3c2c1 | 0.249% (inactive)
47 | CC(NC(=S)Nc1ccc(S(N)(=O)=O)cc1)c1ccc2c(c1)OCO2 (configuration not stated) | 3.07% (inactive)
48 | Cc1cc(OCC(=O)NCC2(N(C)C)CCCCC2)cc(C)c1Cl | 9.34% (inactive)
49 | CCc1ccc(S(=O)(=O)Nc2cc3c(C(=O)OCc4ccccc4)c(C)oc3c3ccccc23)cc1 | 5.87% (inactive)
50 | COc1ccccc1Cc1nc2ccccc2nc1SCC(=O)N1CCCc2ccccc21 | 0.349% (inactive)
51 | COc1ccc(-c2nc(CN3CCC(C(=O)NCc4ccccc4)CC3)c(C)o2)cc1OC | -1.51% (inactive)
52 | COc1ccc(OCC(O)CNCCNc2nccc(C(F)(F)F)n2)cc1 (configuration not stated) | 1.81% (inactive)
53 | CSc1ccc(C2c3c(oc4ccccc4c3=O)C(=O)N2CCCN2CCOCC2)cc1 (configuration not stated) | -1.33% (inactive)
54 | O=C(C1CCC(Cn2c(=O)c3sccc3n(Cc3ccccc3F)c2=O)CC1)N1CCCCC1 (configuration not stated) | 1.57% (inactive)
55 | O=C(NCCc1c[nH]c2ccccc12)C1CCN(Cc2ccc(Br)cc2)CC1 | 35.5% (active)
56 | Cc1ccc(-c2nn(CCC(=O)Nc3ccc(OC(F)(F)F)cc3)c(=O)c3ccccc23)cc1 | 1.41% (inactive)
57 | Cc1oc(-c2ccccc2)nc1Cn1c(SCc2cccc(C(F)(F)F)c2)nc2cccnc21 | 3.89% (inactive)
